D2 antagonist = antagonists of human D2 dopamine receptor; P14416; HEK293 TREx D2 cells, calcium flux, dopamine EC80; inhibition, % at 10 µM; 340,000 compounds, 2% hits; AID 485344; in the data active = inhibition above about 30%; inactive = below that, where a call was filed; also: 0% is about no effect
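Antagonism is scored as inhibition of an EC80 dopamine-evoked calcium signal in a force-coupled, tetracycline-inducible HEK293 T-REx D2 line, with compound present 180 s before agonist.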
D2 PAM-1 = human D2 receptor positive allosteric modulation; P14416; DiscoveRx D2 beta-arrestin cells, luminescence, 90 min; 100% = 57 uM dopamine signal; potentiation, % (concentration not given with the values); 360,000 compounds, 0.23% hits; AID 624464; in the data active = potentiation above about 50%; inconclusive = mostly about 30% to 49%
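PathHunter D2 cells, attached overnight at 37 deg C, received compound in DMSO plus dopamine at EC20 (50 nM final) for 90 min at 37 deg C. Beta-arrestin recruitment was read as luminescence after 1 h with detection reagent at ambient temperature.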
D2 ag-1 = D2 dopamine receptor (human) agonism. P14416. activation, % at 2 µM. HEK293 T-REx D2 cells, calcium flux agonist mode. 340,000 compounds, 0.53% hits;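 active = activation over 3 SD above normal in the single-dose calcium agonist read, cut at about 30% in these data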; also: 0% is about no effect
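Tetracycline-induced HEK293 T-REx cells with force-coupled D2 receptor, plated overnight at 30 C, loaded with no-wash calcium dye. After a 10 s baseline, compound was pin-added and calcium flux read kinetically for 180 s; calcium rises flagged agonists.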
D2 ag-2 = human D2 receptor agonism in beta-arrestin assay; P14416; DiscoveRx PathHunter D2 beta-arrestin, luminescence, 90 min; 100% = 57 uM dopamine signal; activation, % (no concentration beside the values); 360,000 compounds, 0.084% hits; in the data active = activation above about 40%; inconclusive = between about 15% and that limit
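Agonist mode: compounds alone added to overnight-plated D2 PathHunter cells for 90 min at 37 C, with 57 uM final dopamine (EC100) defining full response. Beta-arrestin recruitment detected by chemiluminescent reagent, read after 1 h at ambient temperature.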
D2 PAM-2 = positive allosteric modulators of human D2 dopamine receptor; HEK293 T-REx D2, calcium flux, EC20 dopamine potentiation; potentiation, % at 10 µM; 340,000 compounds, 0.34% hits; AID 485347;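 active = potentiation over 3 SD above the plate norm, cut at about 30% in these data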; also: 0% is about no effect
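Calcium flux readout, no-wash dye, 1 read/s. Inducible HEK293 Trex D2 line, overnight 30 C. Compound alone 180 s (agonist flags), then EC20 dopamine, another 180 s to score potentiation.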
D3 ag = activates human D3 dopamine receptor beta-arrestin recruitment | 2,300 compounds, 4% hits | AID 720506 | shares compounds with D2 ag-1 | Potency, µM (doses to about 76.9 µM), without a hit: at the top dose activation, most hits filed as activators | DiscoveRx D3 beta-arrestin cells, luminescence, 90 min;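 also: potency is read from the fitted curve at half-maximal effect; 100% = dopamine control response; nearly all actives have a fitted effect of over 70% in size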
Target sequence (P35462 whole entry, looked up): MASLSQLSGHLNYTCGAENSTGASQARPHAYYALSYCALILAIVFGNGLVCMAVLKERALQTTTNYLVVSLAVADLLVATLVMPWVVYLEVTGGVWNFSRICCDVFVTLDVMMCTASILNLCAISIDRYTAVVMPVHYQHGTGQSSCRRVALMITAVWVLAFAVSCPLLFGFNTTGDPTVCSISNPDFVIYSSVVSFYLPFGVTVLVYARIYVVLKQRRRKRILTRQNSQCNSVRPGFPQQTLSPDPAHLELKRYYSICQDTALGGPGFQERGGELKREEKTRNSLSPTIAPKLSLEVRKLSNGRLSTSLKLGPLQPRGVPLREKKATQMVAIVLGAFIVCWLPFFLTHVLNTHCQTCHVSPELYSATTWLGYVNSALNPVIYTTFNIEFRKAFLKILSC
D2 ag-3 = activates human D2 dopamine receptor in D3 counterscreen | shares compounds with D2 ag-1 | DiscoveRx PathHunter D2 beta-arrestin, luminescence, 90 min; response scale: percent relative to full dopamine signal | Potency, µM (series often up to 76.9 µM), inactives show top-dose activation, actives largely listed as activators | 2,300 compounds, 5.9% hits; also: potency is read from the fitted curve at half-maximal effect; % of control where 0% means no effect; nearly all actives have a fitted effect of over 70% in size
Starred values were filed as active, the others as inactive; u = inconclusive; x = no result shown; ! = a repeat was not active. An excerpt weighted towards active compounds, which were near 2.4% of everything screened. Unless noted, calls follow the shape of the dose curve; as a rule, active = well fitted activation curve with a large enough effect; inconclusive = small, poorly fitted or top-dose-only effect; inactive = flat fitted curve, though single readings scatter.

SMILES | D2 antagonist | D2 PAM-1 | D2 ag-1 | D2 ag-2 | D2 PAM-2 | D3 ag | D2 ag-3
COC(=O)Cc1c(C)c2ccc3c(c2oc1=O)CN(Cc1ccccc1OC)CO3 | x | x | -1.1 | x | 16.6 | x | x
Cc1ccc2nc(-c3c[nH]c4ccccc34)c(Nc3ccccc3)n2c1 | x | x | 0.6 | x | -5.4 | x | x
CCCOc1ccc(-c2c(C(=O)N/N=C/c3ccc(C)cc3)nnn2-c2nonc2N)cc1 | 3.6 | 1.0 | 5.8 | -4.4 | 5.0 | x | x
CCC1(CC)NC(=O)N(CC(=O)OCC(=O)Nc2ccc(OC(F)(F)F)cc2)C1=O | 61.4* | -2.9 | 0.8 | -0.2 | 5.5 | -1.2% | -2.2%
O=C(Nc1ccc(F)cc1F)c1ccc2c(c1)CCN2S(=O)(=O)c1ccc(Cl)cc1 | x | x | 1.3 | x | -10.5 | x | x
CN1CCC2(CC1)C1CN(C)CC=C1C(C#N)=C(N)C2(C#N)C#N (configuration not stated) | 30.0 | 2.8 | 45.6*! | 13.6 | -17.3 | 29.5% | u
Cc1cc(OCC(=O)Nc2ncn[nH]2)ccc1Cl | -24.5 | -5.7 | 0.1 | 0.0 | 6.9 | -6.4% | -5.8%
O=C(Nc1ccccc1)C1COc2ccccc2O1 (configuration not stated) | 5.4 | -12.0 | 0.2 | 0.0 | -10.4 | x | x
COc1ccc(CCN2CC(C(=O)N(C)CC(=O)Nc3ccc(Cl)c(C(F)(F)F)c3)CC2=O)cc1OC (configuration not stated) | 2.9 | -9.7 | 0.5 | -1.9 | 5.0 | -0.4% | 8.7%
Cc1n[nH]c(C)c1CCC(=O)N/N=C/c1cccs1 | 5.2 | -3.1 | -1.1 | 3.5 | 6.0 | 2.8% | 1.3%
CC(OC(=O)c1ccc(-n2cnnn2)cc1)C(=O)Nc1ccccc1[N+](=O)[O-] (configuration not stated) | 15.8 | 22.9 | -0.1 | 2.2 | 9.6 | 11.3% | 25.4%
CC(C)(C)C(=O)Nc1ccc(F)cc1[N+](=O)[O-] | 7.1 | -12.7 | 32.3* | -3.0 | -1.6 | u | 0.7%
CC(=O)N1CCc2cc(S(=O)(=O)NCCCN3CCN(Cc4ccccc4)CC3)ccc21 | 43.8* | -14.3 | 42.1* | 0.0 | -21.6 | -7.3% | 7.0%
O=C1CN(C(=O)COc2ncnc3ccccc23)c2ccccc2N1 | -10.0 | -16.2 | -0.4 | -3.2 | 3.3 | x | x
COc1ccc(CNC(C)CCc2ccccc2)cc1 (configuration not stated) | 61.5* | -24.5 | 64.5* | 3.5 | -26.1 | -1.1% | 9.7%
COc1ccc2nc3ccccc3nc2c1NC(=O)c1ccc(Cl)cc1Cl | 6.1 | -25.0 | 29.4 | -7.5 | -3.2 | -5.8% | 15.2%
COc1cc(/C=N/Nc2cc(C)nc(NS(=O)(=O)c3ccccc3)n2)ccc1O | 25.7 | 5.3 | -0.5 | -0.6 | -2.1 | 10.1% | -1.5%
Oc1ccccc1C=NCC(O)c1ccccc1 (configuration not stated) | -21.3 | 11.1 | 3.9 | -1.4 | 0.9 | 11.6% | 6.1%
CN(Cc1ccon1)C(=O)C1CCN(C2CCN(CCCc3ccccc3)CC2)CC1 | 19.5 | -13.4 | 48.9* | -0.2 | -11.5 | -3.5% | 24.1%
O=C(CN1C(=O)C2(SCC(=O)N2c2ccc(F)c(F)c2)c2ccccc21)NCCc1ccccc1 (configuration not stated) | x | x | 2.5 | x | -6.2 | x | x
COc1ccc(C(=O)N[C@H](C(=O)OCn2nnc3ccccc3c2=O)C(C)C)cc1 | -14.1 | -3.7 | 0.0 | -3.2 | 2.7 | x | x
CCN(C(=O)COC(=O)CCCOc1ccccc1)c1c(N)n(Cc2ccccc2)c(=O)[nH]c1=O | -28.4 | -0.9 | 0.0 | -0.2 | -26.0 | -3.0% | -6.5%
c1ccc(CNCC2COc3ccccc3O2)cc1 (configuration not stated) | 61.9* | -26.6 | 64.4* | 0.9 | -25.3 | 16.9% | 10.7%
Cc1ccc(S(=O)(=O)NCCC(=O)NCc2cccnc2)cc1 | x | 3.7 | x | 6.3 | x | x | x
COc1ccc(N2CCN(C(=O)CN3C(=O)COc4ccc(S(=O)(=O)N5CCC(C)CC5)cc43)CC2)cc1 | x | x | -0.1 | x | -23.2 | x | x
Cc1ccc(C)c(N2CCN(C(=O)C(C)n3c(C)c4cnn(-c5ccccc5)c(=O)c4c3C)CC2)c1 (configuration not stated) | x | x | -0.1 | x | 14.8 | x | x
Cc1ccc(Cl)cc1NC(=O)CN1C(=O)NC(C)(C2CC2)C1=O (configuration not stated) | x | -1.6 | x | 0.8 | x | x | x
CC(C)(C)OC(=O)N1CCC(c2c(C(=O)NCc3ccco3)cnn2-c2ccc(F)cc2)CC1 | x | x | 0.3 | x | -5.5 | x | x
